High-throughput results as filed in PubChem.
TR-FRET SRC-2 ct = TR-FRET signal artefacts, primary screen, artefact control for PPARgamma SRC-2 agonist project, biochemical. TR-FRET artefact counter-screen; active compounds read high. TR-FRET ratio at 8 µM. 200,000 compounds, 0.4% hits. AID 1049, 2008
PPARg SRC-2 ag = agonists of PPARg-SRC-2 recruitment, primary screen, biochemical, HTS. Peroxisome proliferator-activated receptor gamma (Homo sapiens), P37231. PPARgamma LBD-SRC-2 recruitment. activation, % at 8 µM. 200,000 compounds, 0.34% hits; in the data active = activation above about 22%;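 note: 0% = vehicle and 100% = reference agonist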
SRC3 TRFRET art = TR-FRET detection interference compounds, artefact control for PPARgamma SRC-3 recruitment agonists, biochemical, TR-FRET ratio; TR-FRET ratio at 8 µM; TR-FRET artefact counter-screen, PPARgamma/SRC-3 format; active compounds read high; 99,000 compounds, 0.39% hits
PPARg SRC-1 ag = PPARgamma agonists recruiting SRC-1 coactivator, primary screen, biochemical; Peroxisome proliferator-activated receptor gamma (Homo sapiens), P37231; PPARgamma-SRC-1 coactivator recruitment biochemical assay; activation, % at 8 µM; 200,000 compounds, 0.41% hits; in the data active = activation above about 19%;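 note: 0% = DMSO and 100% = reference agonist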
SRC1 TRFRET art = TR-FRET detection interference compounds, primary screen, artefact control for PPARgamma SRC-1 recruitment agonists, biochemical, TR-FRET emission ratio; AID 1051, 2008; TR-FRET detection artefact counter-screen; active compounds read high; 99,000 compounds, 0.34% hits; TR-FRET ratio at 8 µM; in the data active = TR-FRET ratio above about 2300
PPARg SRC3 recr = PPARgamma agonists recruiting SRC-3 coactivator, primary screen, biochemical | biochemical PPARgamma/SRC-3 coactivator recruitment assay | activation, % at 8 µM | 200,000 compounds, 0.26% hits | AID 731, 2007; in the data active = activation above about 23%;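 note: 0% = DMSO and 100% = reference agonist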
The depositor's hits bear a star. This is a sample that favours compounds with a hit; in the whole collection about 0.9% have one here. Cut-off read from the data, not from the text of the source, unless noted: active = TR-FRET ratio above about 2000; inactive = the rest.

`Cc1cc(C)c(C#N)c(SCc2cc3c(cc2Cl)OCO3)n1` gave TR-FRET SRC-2 ct 2388*, PPARg SRC-2 ag 56*, PPARg SRC-1 ag 3 and PPARg SRC3 recr -5.
Screening COc1ccc2c(C=O)cn(C)c2c1 returned TR-FRET SRC-2 ct 1563, PPARg SRC-2 ag 3, SRC3 TRFRET art 1453, PPARg SRC-1 ag -3, SRC1 TRFRET art 1931 and PPARg SRC3 recr 5.
Screening c1ccc(OCCN2CCN(Cc3nc(-c4ccc5c(c4)OCO5)no3)CC2)cc1 returned TR-FRET SRC-2 ct 1565, PPARg SRC-2 ag -4, SRC3 TRFRET art 1405, PPARg SRC-1 ag 0, SRC1 TRFRET art 1860 and PPARg SRC3 recr 2.
For CCOC(=O)/C(C#N)=C/c1cc2ccccc2nc1N1CCCCC1 the results were TR-FRET SRC-2 ct 2031*, PPARg SRC-2 ag 12, SRC3 TRFRET art 2129*, PPARg SRC-1 ag 17, SRC1 TRFRET art 2172 and PPARg SRC3 recr 16.
O=Cc1sc(N2CCOCC2)nc1-c1ccccc1 was read as TR-FRET SRC-2 ct 1731, PPARg SRC-2 ag 4, SRC3 TRFRET art 2197*, PPARg SRC-1 ag 2, SRC1 TRFRET art 2073 and PPARg SRC3 recr 14.
O=C1CCCN1CCCNC(=S)Nc1ccc(F)cc1 was read as TR-FRET SRC-2 ct 1370, PPARg SRC-2 ag 0, SRC3 TRFRET art 1493, PPARg SRC-1 ag -5, SRC1 TRFRET art 1772 and PPARg SRC3 recr -2.
O=C(/C=C/c1c(Cl)nc2ccccn12)Nc1ccc(F)cc1 was read as TR-FRET SRC-2 ct 1590, PPARg SRC-2 ag 7, SRC3 TRFRET art 1700, PPARg SRC-1 ag 9, SRC1 TRFRET art 1847 and PPARg SRC3 recr 1.
For CCOc1ccc(C(C)=O)cc1CN1C(=O)NC(C)(C2CC2)C1=O (stereo not drawn) the results were TR-FRET SRC-2 ct 1665, PPARg SRC-2 ag 11, SRC3 TRFRET art 1509, PPARg SRC-1 ag 5, SRC1 TRFRET art 1865 and PPARg SRC3 recr -1.
C=CCn1c(=NC(=O)c2cc(-c3cccs3)nc3ccccc23)sc2cc(S(N)(=O)=O)ccc21 was read as TR-FRET SRC-2 ct 1739, PPARg SRC-2 ag 4, SRC3 TRFRET art 2319*, PPARg SRC-1 ag 7, SRC1 TRFRET art 1639 and PPARg SRC3 recr 3.
`O=C(CCC1CCCN(C(=O)C2=CCCCC2)C1)N1CCN(c2ccccn2)CC1` (stereo not drawn) gave TR-FRET SRC-2 ct 1611, PPARg SRC-2 ag -3, SRC3 TRFRET art 1738, PPARg SRC-1 ag 25*, SRC1 TRFRET art 1823 and PPARg SRC3 recr 3.
`Clc1ccc(-c2nnc3sc(-c4ccc(Br)o4)nn23)cc1` gave TR-FRET SRC-2 ct 1593, PPARg SRC-2 ag 11, PPARg SRC-1 ag 8 and PPARg SRC3 recr 28*.
Screening COc1ccc(NC(=O)N2CCC(n3cnc4ccccc43)CC2)cc1 returned TR-FRET SRC-2 ct 1619, PPARg SRC-2 ag -1, SRC3 TRFRET art 1621, PPARg SRC-1 ag 0, SRC1 TRFRET art 1646 and PPARg SRC3 recr 0.
O=C(/C=C/c1ccc(Br)cc1)c1ccc(NC(=O)c2ccco2)cc1 was read as TR-FRET SRC-2 ct 5699*, PPARg SRC-2 ag 1, SRC3 TRFRET art 14077*, PPARg SRC-1 ag 4, SRC1 TRFRET art 2646* and PPARg SRC3 recr 6.
For Cc1cc(C)c(S(=O)(=O)Nc2c(C)[nH]c(=O)[nH]c2=O)c(C)c1 the results were TR-FRET SRC-2 ct 1492, PPARg SRC-2 ag 6, PPARg SRC-1 ag 6 and PPARg SRC3 recr 1.
Screening O=C(CSc1nc2ccccc2c(=O)n1-c1ccc(F)cc1)Nc1ccc(Cl)c(S(=O)(=O)N2CCOCC2)c1 returned TR-FRET SRC-2 ct 2212*, PPARg SRC-2 ag 17, SRC3 TRFRET art 2299*, PPARg SRC-1 ag 5, SRC1 TRFRET art 2261 and PPARg SRC3 recr 16.
`Cn1cccc1/C=N/NC(=O)C12CC3CC(CC(C3)C1)C2` gave TR-FRET SRC-2 ct 1487, PPARg SRC-2 ag -8, SRC3 TRFRET art 1515, PPARg SRC-1 ag 2, SRC1 TRFRET art 1829 and PPARg SRC3 recr -3.
For O=C(NCC1OCCCN1S(=O)(=O)c1cc(F)ccc1F)C(=O)NC1CCCCCC1 (stereo not drawn) the results were TR-FRET SRC-2 ct 1747, PPARg SRC-2 ag 7, SRC3 TRFRET art 1363, PPARg SRC-1 ag 10, SRC1 TRFRET art 1792 and PPARg SRC3 recr 3.
